Screening data: PubChem BioAssay, National Center for Advancing Translational Sciences (NCATS)
This is a sample that favours compounds with a hit; in the whole collection about 6.2% have one here.
MARV entry inh: blocks Marburg virus binding to or entry into cells; Potency, µM (doses to about 37.8 µM), most hits filed as inhibitors; 300,000 tested, 1.8% active; Marburg virus pseudotyped entry inhibition, cell reporter; calls by dose curve; tested in HEK293 cells
FMDV inh: blocks foot and mouth disease virus; FMDV antiviral cell-based qHTS; Potency, µM (titrated, usually from 57.9 µM), actives largely listed as inhibitors; 410,000 tested, 1.2% active; AID 1159524; calls by dose curve; tested in HEK293T cells; note: read-out not given here; nearly all actives have a fitted effect of over 45% in size
HCMV antiviral: blocks human cytomegalovirus replication | HFF cells, HCMV-luciferase reporter, 72 h; stronger effect = lower value | activity change, negative = inhibition, % at 57.5 µM | 410,000 tested, 4.5% active | AID 1259415; in the data active = activity change below about -60%; inconclusive = no clear call, values can overlap the other calls; inactive = above about -39%
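Human foreskin fibroblasts infected with luciferase-reporter HCMV at MOI 1 PFU/cell, compounds at two doses. Luciferase measured 72 h post infection; normalized to buffer-only basal and Salinomycin (10uM) controls.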
Lassa entry inh: Lassa virus entry inhibition; Lassa virus pseudotype entry inhibition, cell reporter; Potency, µM (series often up to 37.9 µM), hits mostly inhibitors; 300,000 tested, 1.2% active; calls by dose curve; tested in HEK293 cells; note: nearly all actives have a fitted effect of over 50% in size
Each line names hits and unclear results; the compound was inactive in the other large screens.

Cc1ccccc1C1(CC(=O)N2CC3(C)CC2CC(C)(C)C3)CC(=O)N(Cc2cccnc2)C1=O (configuration not stated)	none (no result: MARV entry inh, HCMV antiviral, Lassa entry inh)
CC(=O)OCC1(C)CN(c2ccccc2)NC1=O (configuration not stated)	HCMV antiviral -62.1 (no result: MARV entry inh, Lassa entry inh)
CC(C)(C)c1cc(C(=O)NNc2cccc(Cl)c2)n(Cc2ccccc2)n1	MARV entry inh 11µM, HCMV antiviral -73, Lassa entry inh inconclusive
COc1cccc(NC(=O)c2ccc3nc(Cc4ccccc4)oc3c2)c1	HCMV antiviral -94 (no result: MARV entry inh)
COc1ccc(NS(=O)(=O)c2cccc(C(=O)NNC(=O)c3cc(C)oc3C)c2)cc1	HCMV antiviral -101
c1ccc(Cn2c(CN3CCCC3)nc3ccccc32)cc1	none
CCCC1C(=O)n2c(nc3ccccc32)N=C1C (configuration not stated)	none (no result: FMDV inh, HCMV antiviral, Lassa entry inh)
Cc1ccccc1Cn1c(C)nc2ccccc21	MARV entry inh inconclusive, FMDV inh inconclusive, HCMV antiviral -87, Lassa entry inh inconclusive
OC1(c2ccc3c(c2)CN(Cc2ccco2)CCO3)CCN(c2ccccc2F)CC1	none (no result: MARV entry inh, HCMV antiviral, Lassa entry inh)
Cn1c(CCNC(=O)C2CC23CCN(C(=O)C2=CCCC2)CC3)nc2ccccc21 (configuration not stated)	none (no result: MARV entry inh, HCMV antiviral, Lassa entry inh)
Cc1ccc(S(=O)(=O)N(C)c2ccc(OCC(=O)Nc3nc4c(ccc5ccccc54)s3)cc2)cc1	MARV entry inh 1.41µM
O=C(Nc1ccc(Oc2cccc3ccccc23)cc1)c1ccco1	MARV entry inh inconclusive, HCMV antiviral -68, Lassa entry inh inconclusive
COC(=O)[C@H](CC(C)C)N(Cc1ccc(Br)cc1)S(=O)(=O)CCl	none (no result: MARV entry inh, FMDV inh, HCMV antiviral)
Cc1cccc(OCC(=O)Nc2ncn[nH]2)c1C	none (no result: MARV entry inh, Lassa entry inh)
CCOC(=O)c1c2c(n(-c3ccc(OC)cc3)c1C)C(=O)C(=O)c1ccccc1-2	MARV entry inh inconclusive, FMDV inh 13µM, Lassa entry inh 2.2µM (no result: HCMV antiviral)
Cc1cccc(C)c1NC(=O)c1cn(-c2ccccc2)nc1-c1ccccc1	HCMV antiviral -64
COc1ccc(C(=O)C/C(=C\C(=O)c2ccc(C)cc2)c2ccccc2)cc1	MARV entry inh inconclusive, HCMV antiviral -98, Lassa entry inh inconclusive
CSc1ccc(CCNc2ncnc3onc(-c4ccc(Cl)cc4)c23)cc1	FMDV inh inconclusive, HCMV antiviral inconclusive (no result: MARV entry inh)
CN1CCN(c2ncc3ncc(=O)n(Cc4cccs4)c3n2)CC1	none (no result: MARV entry inh, HCMV antiviral, Lassa entry inh)
Cc1sc(NC(=O)c2ccco2)c(C(c2ccc(F)cc2)N2CCN(C)CC2)c1C (configuration not stated)	MARV entry inh 6.31µM, Lassa entry inh inconclusive (no result: HCMV antiviral)
Cn1nnnc1Sc1ncnc2scc(-c3cccc(C(F)(F)F)c3)c12	FMDV inh 22µM, HCMV antiviral -99 (no result: MARV entry inh, Lassa entry inh)
Cc1ccc(-n2cc(CN3CCC(CO)(Cc4cccc(C(F)(F)F)c4)CC3)cn2)cc1	MARV entry inh inconclusive, FMDV inh inconclusive, HCMV antiviral -99, Lassa entry inh inconclusive
CSC(SC)=C(C#N)C(=O)c1ccccc1	FMDV inh 15.8µM, Lassa entry inh inconclusive
COc1ccc(C[C@H]2NC[C@H](O)[C@H]2OC(C)=O)cc1	FMDV inh inconclusive, HCMV antiviral -98 (no result: MARV entry inh, Lassa entry inh)
COc1ccc(OC)c(-c2csc(NC(=O)C3c4ccccc4Oc4ccccc43)n2)c1	HCMV antiviral -65.8, Lassa entry inh inconclusive
O=C(CCCN1C(=O)/C(=C\c2ccco2)SC1=S)Nc1ccc2ccccc2c1	MARV entry inh inconclusive, HCMV antiviral -81.3, Lassa entry inh inconclusive
CCOC(=O)c1ccc(NC(=O)CCc2c(C)nc3c(c(C)nn3C(C)(C)C)c2C)cc1	none
COc1ccc2c(c1)[C@@H](NC(=O)OCc1ccccc1)[C@H](C)[C@@H](c1ccccc1)N2C(=O)NC(C)C	none (no result: MARV entry inh, FMDV inh, Lassa entry inh)
CCOc1ccc(NC(=O)c2cc3c(C)nn(-c4ccccc4)c3s2)cc1	FMDV inh inconclusive, HCMV antiviral -66
C[C@@H]1CC[C@H]2C(=O)N(Cc3ccccc3)C[C@@H](O)CN2[C@@H]1c1cccc(Br)c1	none (no result: FMDV inh, HCMV antiviral)
O=C(Nc1nnc([C@H]2C[C@H](O)[C@@H](CO)O2)s1)c1cccc(OC(F)(F)F)c1	none (no result: MARV entry inh, Lassa entry inh)
CCn1c(SCC(=O)c2cccs2)nnc1-c1cccs1	Lassa entry inh inconclusive
COc1ccc(NC(=O)N(C)[C@H]2C[C@H]3c4[nH]c5c(-c6ccccc6)cccc5c4CCN3C(=O)[C@H]2[C@H](C)O)cc1	none (no result: MARV entry inh, FMDV inh, Lassa entry inh)
COC(=O)[C@@]1(C=C2c3ccc(F)cc3[C@@H](OC)[C@@H]2C)[C@@H]2Oc3ccccc3[C@@H]21	none (no result: FMDV inh, HCMV antiviral, Lassa entry inh)
O=c1c2sc3ccccc3c2n(Cc2ccc(Cl)cc2)c(=O)n1Cc1ccco1	none
CC(=O)c1ccc(Nc2nc(C(N)Cc3ccc(C(F)(F)F)cc3)cs2)cc1 (configuration not stated)	HCMV antiviral -61 (no result: MARV entry inh, Lassa entry inh)
COc1ccccc1N1CCN(c2ncnc3c2cnn3-c2cccc(Cl)c2)CC1	FMDV inh inconclusive (no result: MARV entry inh)
Cc1ccccc1NC(=O)OCc1cccnc1Sc1ccc(Cl)cc1	FMDV inh inconclusive, Lassa entry inh inconclusive
O=C(Cc1c[nH]c2ccccc12)NNCc1ccc(N(CCCl)CCCl)cc1	MARV entry inh 1.6µM, HCMV antiviral inconclusive, Lassa entry inh 3.5µM
Cc1ccc2c(c1)c(=O)c1ccccc1n2CCCC(=O)Nc1ccc(C)c(F)c1	HCMV antiviral -74, Lassa entry inh inconclusive (no result: MARV entry inh)
Cc1ccc(-c2ccnc(-n3ncc(C(=O)N(C)CC4CCCN(C)C4)c3C)n2)o1 (configuration not stated)	none (no result: MARV entry inh, HCMV antiviral, Lassa entry inh)
CC(C)(C)c1cc(C(=O)NNc2ccc(OC(F)(F)F)cc2)n(Cc2ccccc2)n1	MARV entry inh inconclusive, FMDV inh inconclusive, Lassa entry inh inconclusive
O=C(CN1C(=O)/C(=C/c2ccccc2)SC1=S)N1CCN(CCc2ccccn2)CC1	MARV entry inh inconclusive, HCMV antiviral -90, Lassa entry inh inconclusive
CCN1CCN(C(=O)Cn2ncc3c4ccccc4n(Cc4c(C)cc(C)cc4C)c3c2=O)CC1	MARV entry inh inconclusive, HCMV antiviral -60.3
Cc1ccc(S(=O)(=O)N(C(=O)c2ccncc2)c2ccc(OC(=O)c3ccncc3)cc2)cc1	HCMV antiviral -67.5
C[C@H]1CN([C@@H](C)CO)C(=O)CCCn2nncc2CO[C@@H]1CN(C)Cc1ccc2cccnc2c1	none (no result: MARV entry inh, FMDV inh, Lassa entry inh)
Cc1cccc(OCC(=O)Nc2ccncc2)c1C	MARV entry inh inconclusive, HCMV antiviral -84, Lassa entry inh inconclusive
CCn1c(SCC(=O)Nc2ccc(C)cc2)nc(O)cc1=O	none
COc1ccc(CNC(=O)O[C@H]2CC[C@@]34CCCN3C(=O)CCC[C@H]4[C@H]2Cc2ccccc2)cc1OC	none (no result: MARV entry inh, FMDV inh, Lassa entry inh)
NC(N)=N/N=C/c1ccc(Cl)cc1Cl	MARV entry inh 3.2µM, Lassa entry inh inconclusive
O=C1/C(=C/c2cccnc2)CC/C1=C\c1cccnc1	MARV entry inh inconclusive, FMDV inh 28.2µM, HCMV antiviral -98.7
CCOc1ccccc1CN(CCc1ccc2c(c1)OCO2)Cc1ccccn1	FMDV inh inconclusive
COC(=O)c1ccc2c(=O)n(Cc3ccco3)c(SCC(=O)Nc3ccc(C)c(Cl)c3)nc2c1	MARV entry inh inconclusive, HCMV antiviral -63, Lassa entry inh inconclusive
O=C(CP(=O)(c1ccccc1)c1ccccc1)N/N=C/c1cc(Br)cc(Br)c1O	MARV entry inh inconclusive, HCMV antiviral inconclusive, Lassa entry inh 2.8µM
C=CCNC(=S)N/N=C/c1ccc(N(CC)Cc2ccccc2)cc1	MARV entry inh 12µM, FMDV inh inconclusive, Lassa entry inh 16µM
Cc1cccc(C)c1NC(=O)C1(C)CCc2nc3ccccc3n21 (configuration not stated)	none (no result: MARV entry inh, FMDV inh, Lassa entry inh)
CN(CC(=O)Nc1ccc(Cl)c(C(F)(F)F)c1)C(=O)C1CC(=O)N(Cc2ccco2)C1 (configuration not stated)	HCMV antiviral -89.5
